# Unmarked numbers belong to inactive results. Inconclusive results are not listed. A call without a number means that no potency is given here. Activity calls are given as the source filed them. Calls come from the whole dose curve; as a rule, active = well fitted curve in the direction sought with a large enough effect; inconclusive = small, poorly fitted or top-dose-only effect, or another doubt; inactive = no such curve, though single readings can be large; an effect the other way counts as inactive or inconclusive.
# Columns and labels:
# [1] = Primary qHTS for inhibitors of nuclear receptor binding SET domain protein 2 (NSD2) in an isogenic RCH-ACV NSD2 p.E1099K mutant (9B) (AID 1645876); note: nearly all actives have a fitted effect of over 70% in size; note: potency is the fitted concentration of half-maximal effect
# [2] = biological target: Glutathione peroxidase 1 (Homo sapiens) (UniProt P07203); test: Primary qHTS Assay for Inhibitors of Recombinant Selenoprotein Glutathione Peroxidase 1 (GPX1) (AID 1845191); note: nearly all actives have a fitted effect of over 65% in size
# Glutathione peroxidase 1 (Homo sapiens), sequence (P07203 whole entry, looked up): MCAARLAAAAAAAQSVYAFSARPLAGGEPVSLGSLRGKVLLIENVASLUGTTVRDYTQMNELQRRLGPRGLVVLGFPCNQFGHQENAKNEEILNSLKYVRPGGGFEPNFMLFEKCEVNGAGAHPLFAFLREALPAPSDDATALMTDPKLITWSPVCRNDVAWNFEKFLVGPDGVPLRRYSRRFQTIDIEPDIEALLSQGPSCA
# Summary of the method: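 GR-coupled readout: NADPH consumption tracked by fluorescence, ex 340/em 450 nm, at t=0 and after 15 min at RT. Final mix 10 nM GPX1, 1 mM GSH, 0.5 mM CHP, 0.5 mM NADPH, 100 nM GR, 0.01% BSA, following 30 min enzyme–compound preincubation.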
# [3] = Primary qHTS for inhibitors of nuclear receptor binding SET domain protein 2 (NSD2) in an RCH-ACV wild type WT cells (2C) (AID 1645877); note: nearly all actives have a fitted effect of over 70% in size; note: potency is the fitted concentration of half-maximal effect
# [4] = biological target: Phospholipid hydroperoxide glutathione peroxidase GPX4 (Homo sapiens) (UniProt P36969); test: Primary qHTS Assay for Inhibitors of Recombinant Selenoprotein Glutathione Peroxidase 4 (GPX4) (AID 1845192); note: series mostly up to about 50 µM; nearly all actives have a fitted effect of over 65% in size
# Phospholipid hydroperoxide glutathione peroxidase GPX4 (Homo sapiens), sequence (P36969 whole entry, looked up): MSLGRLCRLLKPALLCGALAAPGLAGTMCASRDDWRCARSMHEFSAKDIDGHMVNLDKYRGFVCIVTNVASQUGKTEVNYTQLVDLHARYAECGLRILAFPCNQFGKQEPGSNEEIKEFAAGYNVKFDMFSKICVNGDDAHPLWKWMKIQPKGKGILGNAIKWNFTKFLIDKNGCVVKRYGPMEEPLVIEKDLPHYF
# Summary of the method: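 Steps: GPX4 plus compound, 30 min RT; add GR/GSH/NADPH master mix; start with cumene hydroperoxide; read 340/450 nm fluorescence at 0 and 15 min. Finals were 200 nM GPX4, 1 mM GSH, 0.5 mM CHP, 0.5 mM NADPH, 100 nM GR.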
# [5] = biological target: Luciferin 4-monooxygenase (Photinus pyralis) (UniProt P08659); test: Primary firefly luciferase (FLuc) qHTS assay for identification of artifact compounds. (AID 1845220); note: nearly all actives have a fitted effect of over 60% in size
# Summary of the method: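 D-luciferin and ATP (10 uM each, final) in Tris acetate buffer pH 7.6 were incubated with compounds for 15 min at room temperature. The reaction was started with 10 nM Photinus pyralis luciferase and luminescence read after 5 min. Percent inhibition was fitted to a 4-parameter Hill equation.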
# [6] = Primary fluorescence-based thiol-reactive (MSTI) qHTS assay for identification of artifact compounds. (AID 1845221);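 note: series mostly up to about 54 µM; thiol-reactive compounds lower the probe fluorescence signal; nearly all actives have a fitted effect of over 65% in size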
# Summary of the method: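 MSTI probe at 4 uM final in 2% DMSO/PBS pH 7.4; compounds, 1 h at room temperature in dark. Fluorescence Ex/Em 525/598 nm, normalised to Acetyl-MSTI and MSTI, fitted to 4-parameter Hill.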
# [7] = NCATS anti-infectives library activity on HEK293 viability as a counter-qHTS vs the C. elegans viability qHTS (AID 1745854)
# Summary of the method: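 Cytotoxicity counter-screen to a worm viability qHTS: CellTiter-Glo luminescence read 10 min after reagent addition. Compounds (final up to 41.7 uM, a 1:5 dilution series) incubated 24 hr at 37C with 1,500 HEK293 cells per well; digitonin control.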
structure (smiles),measurement,setting,value
CCNC(=O)c1cc2c(-c3cc(OCCN4CCCC4)c(Cl)cc3Cl)nc(N)nc2s1,Potency,[1],0.512 µM (active)
same,Potency,[2],inactive
C[C@@H](Cc1cc2c(c(C(N)=O)c1)N(CCCO)CC2)NCCOc1ccccc1OCC(F)(F)F,Potency,[1],inactive
same,Potency,[3],inactive
same,Potency,[2],inactive
same,Potency,[4],inactive
same,Potency,[5],inactive
same,Potency,[6],inactive
CC1(C)O[C@@H]2C[C@H]3[C@@H]4CCC5=CC(=O)C=C[C@]5(C)[C@@H]4[C@@H](O)C[C@]3(C)[C@]2(C(=O)CO)O1,Potency,[1],inactive
same,Potency,[2],inactive
same,Potency,[4],inactive
C[C@](Cc1c[nH]c2ccccc12)(NC(=O)OC1C2CC3CC(C2)CC1C3)C(=O)NC[C@H](NC(=O)CCC(=O)O)c1ccccc1 (stereo partly specified),Potency,[1],inactive
same,Potency,[2],inactive
CNC(=O)Nc1ccc(-c2nc(N3CC4CCC(C3)O4)c3cnn(C4CCC5(CC4)OCCO5)c3n2)cc1,Potency,[1],0.0742 µM (active)
same,Potency,[2],inactive
O=C(NC1CC1)c1cccc(-c2ccc3c(NC(=O)C4CC4)n[nH]c3c2)c1,Potency,[1],8.33 µM (active)
same,Potency,[2],inactive
same,Potency,[4],inactive
COc1cc(C(=O)NC2CCN(C)CC2)ccc1Nc1ncc2c(n1)N(C1CCCC1)CCC(=O)N2C(C)C,Potency,[1],13.2 µM (active)
same,Potency,[3],10.5 µM (active)
same,Potency,[4],inactive
COc1cc(CCc2cc(NC(=O)c3ccc(N4C[C@@H](C)N[C@@H](C)C4)cc3)n[nH]2)cc(OC)c1,Potency,[1],9.34 µM (active)
same,Potency,[3],5.9 µM (active)
same,Potency,[2],inactive
same,Potency,[4],inactive
same,Potency,[5],inactive
same,Potency,[6],inactive
CCC(C(=O)O)C1CCC(C)C(C(C)C(O)C(C)C(=O)C(CC)C2OC3(C=CC(O)[C@@]4(CC[C@](C)(C5CC[C@@](O)(CC)C(C)O5)O4)O3)C(C)CC2C)O1 (stereo partly specified),Potency,[1],0.468 µM (active)
same,"activity change, negative = cytotoxicity",[7],-17.2% [at 0.334 µM]
same,Potency,[2],inactive
same,Potency,[4],inactive

# Source: PubChem BioAssay (NCATS)
